Assay results published in ChEMBL document CHEMBL3433997, “St. Jude Leishmania screening dataset” (2016).
Values joined by “and” are separate entries in the source; they are usually repeats but may differ in a detail not shown here. Equal entries are not always repeated.

What was measured:
Format in all cases: functional
[1] = molecular target: Solute carrier family 2, facilitated glucose transporter member 1 (Homo sapiens) (UniProt P11166); test: ST_JUDE_LEISH: Cytotoxicity at 2uM final concentration against transgenic Leishmania Mexicana promastigotes LmGLUT1 that are glucose transport deficient and complemented with the human glucose transporter GLUT1. Activity is measured by DNA content using SYBR green in vitro
[2] = molecular target: Hexose transporter 1 (Plasmodium falciparum) (UniProt O97467); test: ST_JUDE_LEISH: Cytotoxicity at 2uM final concentration against transgenic Leishmania Mexicana promastigotes LmPfHT that are glucose transport deficient and complemented with the Plasmodium falciparum hexose transporter. Activity is measured by DNA content using SYBR green in vitro
[3] = molecular target: Glucose transporter (Leishmania mexicana) (UniProt O61059); test: ST_JUDE_LEISH: Cytotoxicity at 2uM final concentration against transgenic Leishmania Mexicana promastigotes LmGT2 that are glucose transport deficient and complemented with the L. Mexicana glucose transporter 2. Activity is measured by DNA content using SYBR green in vitro

Sequence of Solute carrier family 2, facilitated glucose transporter member 1 (Homo sapiens) (P11166 whole entry): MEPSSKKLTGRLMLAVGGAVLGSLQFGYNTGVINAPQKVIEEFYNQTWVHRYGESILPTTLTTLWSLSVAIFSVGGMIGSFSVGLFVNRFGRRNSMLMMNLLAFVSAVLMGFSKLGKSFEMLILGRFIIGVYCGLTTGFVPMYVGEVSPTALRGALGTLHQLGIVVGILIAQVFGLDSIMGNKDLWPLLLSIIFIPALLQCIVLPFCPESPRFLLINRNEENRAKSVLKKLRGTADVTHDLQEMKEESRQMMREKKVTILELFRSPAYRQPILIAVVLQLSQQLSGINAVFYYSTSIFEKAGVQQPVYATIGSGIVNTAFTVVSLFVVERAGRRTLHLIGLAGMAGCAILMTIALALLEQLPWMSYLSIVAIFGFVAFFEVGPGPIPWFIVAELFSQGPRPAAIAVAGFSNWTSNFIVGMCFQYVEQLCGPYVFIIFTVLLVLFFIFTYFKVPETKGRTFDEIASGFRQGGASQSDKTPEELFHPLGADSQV

SMILES | inhibition [1] | inhibition [2] | inhibition [3]
Cc1ccc(-c2cc(C(=O)Nc3ccc(S(=O)(=O)N4CCCCC4)cc3)[nH]n2)c(O)c1 | 0.86% | 1.9% | -0.53%
COc1ccc(CCN(C)CCc2ccc(NC(=O)c3cccc4c(=O)c5ccccc5sc34)cc2)cc1 | 2.21% | -0.35% | 0.2%
CC(C)(C)c1ccc(NC(=O)c2cccc(CN3CCN(Cc4cccc(O)c4)CC3)c2)cc1 | 0.93% | -0.15% | 0.64%
CCOc1cc(C(=O)N[C@@H](Cc2ccccc2)[C@H](O)CNCc2cc(OC)cc(OC)c2)cc(N2CCCCS2(=O)=O)c1 | 0.3% | -0.68% | -1.52%
O=C(Cc1cn(-c2ccccc2)nc1-c1ccc(Cl)cc1)Nc1nccs1 | 7.92% | 8.35% | 7.98%
NC(=O)c1cc2nc(NC3CCC3)nc(Nc3cccc4[nH]ncc34)c2[nH]1 | -0.69% | -0.16% | -1.17%
CC(C)(C)OC(=O)NCCc1cccc(-c2c[nH]c3ncc(-c4cccc(NS(C)(=O)=O)c4)cc23)c1 | -0.22% | -2.71% | 7.65%
O=C(C=Cc1ccc(Cl)c(Cl)c1)NCCCCCN1CCCC(CCCNS(=O)(=O)c2cccc(C(F)(F)F)c2)C1 (centres undefined) | 0.93% | -0.07% | 2.4%
Cc1cc(NCCC(=O)NCCOc2ccccc2)nc(NCCc2ccc(F)cc2)n1 | 2.06% | 0.98% | -2.75%
O=[N+]([O-])c1ccccc1C=NN=c1c2c([nH]c3ccccc13)CCCC2 | 20.8% | 17.5% | 12%
O=C(Nc1ccccc1Cl)c1cc2ccccc2cc1O | -2.32% | -1.17% | -0.43%
CN1CCN(c2cc3c(cc2Cl)CCN3C(=O)Cc2ccc(Cl)c(NC(=O)Nc3cccc([N+](=O)[O-])c3)c2)CC1 | -0.26% | -1.82% | 1.55%
Clc1ccc2c(NCCCCCCCCNc3ccnc4cc(Cl)ccc34)ccnc2c1 | 2.99% | 1.53% | 1.88%
CN1CCCc2ccc(NC(=O)c3cnc(-c4ccccc4)cn3)cc21 | 0.24% | 0.87% | -0.23%
CN(C)C(=O)CCCn1c(CNCCCNc2cc(=O)c3ccccc3[nH]2)cc2c(Cl)cc(Cl)cc21 | 0.57% | 2.54% | 2%
CCc1cccc(-n2c(=O)c3cccnc3n2CC(=O)NC2CCCC2)c1 | 3.43% | 12% | 4.05%
Cc1cc2c3c(N)nc(N)nc3ccc2n1C(C)C | 75.6% | 79.8% | 67.2%

SMILES | inhibition [1] | inhibition [2] | inhibition [3]
Cc1cc(N(C)C)nc(Nc2ccc(NC(=O)c3cccc(F)c3)cc2)n1 | 3.36% | 10.1% | 3.75%
Oc1cc(Nc2ccnc3cc(-c4ccc(CN5CCCCC5)o4)c(Cl)cc23)c(Cl)cc1F | 1.26% | 1.8% | 1.57%
Clc1ccc2c(NCCNc3ccnc4cc(Cl)ccc34)ccnc2c1 | -0.52% | -2.22% | -0.13%
CN(C)CCN(C)Cc1ccc(-c2ccc3c(Nc4ccc(Oc5ccccc5)cc4)ccnc3c2)o1 | 0.78% | 2.26% | 2.63%
O=C(Nc1ccc2c(c1)CCN2C1CCN(Cc2csc3ccccc23)C1)c1ccco1 (centres undefined) | 2.05% | 2.08% | 1.45%
COc1ccc2nccc([C@@H](O)CN3CCC(NCc4nc5c(cc4Cl)SCC(=O)N5)C(F)C3)c2c1 (some centres undefined) | 2.28% and 11.3% | 2.07% and 9.64% | 1.15% and 6.72%
CC(C)C[C@H](NC(=O)c1cc2ccccc2s1)C(=O)N[C@H]1CCN(Cc2ccc(OCCN3CCNCC3)c3ccccc23)C1 | -0.59% | -2.98% | 0.51%
OC(CNCc1ccccc1OCc1ccccc1)c1cccc(C(F)(F)F)c1 (centres undefined) | 15.1% | 11.6% | 10.8%
Cc1nc(-c2ccc(-c3ccc(C(=O)Nc4ccc(I)c(OCC5CCCN5C)c4)cc3)c(C)c2)no1 (centres undefined) | 9.63% | 7.75% | 5.6%
Cc1onc(-c2ccccc2)c1C(=O)Nc1nc(-c2ccccn2)nc2ccsc12 | 2.38% | 1.96% | 0.03%
CCn1ccc2c3c(N)nc(N)nc3ccc21 | 1.21% | 2.13% | -1.34%
O=C(Nc1cccc(CN2CCCN(Cc3ncc[nH]3)CC2)c1)c1ccc2ccccc2c1 | -2.43% | -3.48% | 1.4%
CC(=O)c1ccccc1C(=O)N1CCOc2ccc(C(O)C(c3ccccc3)c3ccccc3)cc2C1 (centres undefined) | 0.04% | -1.21% | -1.21%
COc1ccc2nccc([C@@H](O)CN3CCC(NCc4[nH]c5ccccc5c4F)CC3)c2c1 | 9.88% | 9.58% | 1.18%
N=C(NCCc1c[nH]c2ccccc12)NCc1ccccc1Cl | -1.93% | -1.07% | -1.16%
Cc1nc(N)nc(N)c1CCCOc1cccc(Cl)c1 | 7.39% | 7.51% | -0.98%
